For 23 compounds, activation, viability and Potency results are on record in PubChem BioAssay (NCATS).

Where “and” joins values, the source holds several entries; their conditions need not be identical. Identical values can stand only once. Records with an inconclusive call do not appear. Values without a mark were called inactive. Calls of active or inactive are those of the source. The call rests on the fitted dose curve; in most records, active means well fitted curve in the direction sought with a large enough effect; inconclusive means small, poorly fitted or top-dose-only effect, or another doubt; inactive means no such curve, though single readings can be large; an effect the other way counts as inactive or inconclusive.

Test [1] has as its target Cellular tumor antigen p53 (Homo sapiens) (UniProt P04637). Put plainly: Primary qHTS for small molecule compounds that upregulate eGFP-tagged delta133p53alpha (in N-terminal) cells. (AID 2060322). Further: nearly all actives have a fitted effect of over 75% in size.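 On activation: cells pre-induced with doxycycline then dosed without doxycycline; series mostly up to about 56 µM; 0% = DMSO vehicle and 100% = reference activator.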 Particulars: NCI-H358 eGFP-delta133p53alpha fluorescence, 24 h; activation: active compounds read high. A digest of the protocol:
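NCI-H358 cells pre-induced 24 h with 10 ng/ml doxycycline for eGFP-delta133p53alpha, plated dox-free and exposed 24 h at 37C to titrated compounds. Fixed, Hoechst-stained; gated GFP peak intensity by laser scanning cytometry, normalized to DMSO (0%) and 57.5 uM 5-azacytidine (100%).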
(qHTS replaces the single test concentration by a dilution series.)

Test [2] can be described thus: BET inhibitor-based combinations targeting novel dependencies in MECOM-rearranged (r) AML: SET-2 cell line (AID 2202231). Further: nearly all actives have a fitted effect of over 35% in size.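 On viability: plate controls were DMSO treated cells for no effect and wells without cells for full effect.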 Particulars: SET-2 AML cells viability, CellTiter-Glo luminescence, 48 h; viability: active compounds read low, concentration not given here. A digest of the protocol: (§1)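 Cells were plated at 500 per well and exposed to an 11-point dose series of each drug for 48 hr. Viability was measured by CellTiter-Glo luminescence, normalized to DMSO and empty-well controls, and summarized as AUC and per-cell-line Z-AUC.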
(In general: In ATP-based viability assays light output follows the ATP content of the culture.)

The nature of test [3]: BET inhibitor-based combinations targeting novel dependencies in MECOM-rearranged (r) AML: HNT-34 cell line (AID 2202234). Further: nearly all actives have a fitted effect of over 35% in size. A digest of the protocol:
(§2)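 Activity is given as area under the curve and as Z-AUC, mean-centred within each cell line. It comes from 11-point dose curves normalized to DMSO and empty wells. CellTiter-Glo luminescence was read after 48 hr drug exposure of 500 cells/well.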

Test [4] is described as follows: BET inhibitor-based combinations targeting novel dependencies in MECOM-rearranged (r) AML: UCSD-AML1 cell line (AID 2202235). Further: nearly all actives have a fitted effect of over 40% in size. A digest of the protocol:
as §2

Test [5] can be described thus: BET inhibitor-based combinations targeting novel dependencies in MECOM-rearranged (r) AML: AML-191 cell line (AID 2202236; further: nearly all actives have a fitted effect of over 35% in size). A digest of the protocol: as §1
Test [6] is described as follows: BET inhibitor-based combinations targeting novel dependencies in MECOM-rearranged (r) AML: AML-194 cell line (AID 2202237; further: nearly all actives have a fitted effect of over 40% in size). The method, boiled down: as §1
A short description of test [7]: BET inhibitor-based combinations targeting novel dependencies in MECOM-rearranged (r) AML: MV-4-11 cell line (AID 2202233). Further: nearly all actives have a fitted effect of over 45% in size. A digest of the protocol: as §2
Test [8] is described as follows: BET inhibitor-based combinations targeting novel dependencies in MECOM-rearranged (r) AML: OCI-AML3 cell line (AID 2202232). Further: nearly all actives have a fitted effect of over 35% in size. The conditions noted are these: Potency: OCI-AML3 viability. The method, boiled down: as §1
Potency means the concentration at half of the fitted maximal effect.

Chain of Cellular tumor antigen p53 (Homo sapiens) (P04637 whole entry, looked up): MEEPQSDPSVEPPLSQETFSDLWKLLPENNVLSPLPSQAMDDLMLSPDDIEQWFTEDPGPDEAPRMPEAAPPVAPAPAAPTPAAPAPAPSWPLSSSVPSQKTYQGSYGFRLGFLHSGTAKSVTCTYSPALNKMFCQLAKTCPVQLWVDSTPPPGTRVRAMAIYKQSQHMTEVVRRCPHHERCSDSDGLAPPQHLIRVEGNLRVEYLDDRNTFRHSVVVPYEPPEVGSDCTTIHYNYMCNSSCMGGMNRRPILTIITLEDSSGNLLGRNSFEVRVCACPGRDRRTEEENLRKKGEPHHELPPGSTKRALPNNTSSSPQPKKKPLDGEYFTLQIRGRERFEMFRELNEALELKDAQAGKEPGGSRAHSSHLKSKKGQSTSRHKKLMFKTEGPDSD

For the compound `COc1ccccc1C(=O)Nc1cc2c(cc1N1CCCCC1)n(C)c(=O)n2C`, the activation in test [1] is -12.3%. For the same compound, the viability in test [2] is 101%. Also, the Potency result in test [3], in test [4], in test [5] and in test [6] was “inactive” in each case.

As for `CCCCCCCN(CC)CCCC(O)c1ccc(NS(C)(=O)=O)cc1` (centres undefined), the activation in test [1] is 5.18%. Besides, the viability in test [2] was 96.2%. For the same compound, the Potency result in test [3], in test [4] and in test [5] was “inactive” in each case.

With `CCC(C)(C)C(=O)O[C@H]1C[C@@H](C)C=C2C=C[C@H](C)[C@H](CC[C@@H]3C[C@@H](O)CC(=O)O3)[C@H]21`, the activation in test [1] was -16.4% and -15.4%. The viability in test [2] was 103%. The Potency in test [7] is 18.6 µM (active). Also, the Potency result in test [5] and in test [6] was “inactive” in each case.

Regarding `Cc1cc(Nc2cc(NC(=O)c3c(Cl)cccc3Cl)ccn2)nc(N)n1`, the Potency in test [1] was 34.3 µM (active); in test [2], 3.32 µM (active); in test [3], 0.296 µM (active); in test [4] it was 0.296 µM (active); in test [5], 0.263 µM (active); in test [6], 0.332 µM (active).

On to `N[C@H](CSC(c1ccccc1)(c1ccccc1)c1ccccc1)C(=O)O`, for which the activation in test [1] is -3.21%. The viability in test [2] is 109%. Further, the Potency result in test [7], in test [4] and in test [6] was “inactive” throughout.

As for `CCCCCOC(=O)Nc1nc(=O)n([C@@H]2O[C@H](C)[C@@H](O)[C@H]2O)cc1F`, the activation in test [1] is -37.9%. The viability in test [2] is 110%. The Potency result in test [7], in test [3], in test [4] and in test [6] was “inactive” each time.

Regarding `O=c1ncn2nc(Sc3ccc(F)cc3F)ccc2c1-c1c(Cl)cccc1Cl`, the activation in test [1] is 2.34%. The Potency in test [2] is 20.9 µM (active); in test [7] it was 20.9 µM (active); in test [5], 29.5 µM (active). The Potency entry in test [6] is “inactive”.

As to `COC(=O)[C@H](c1ccccc1Cl)N1CCc2sccc2C1`, the activation in test [1] is 12.2%. Further, the viability in test [2] is 110%. Besides, the Potency result in test [3], in test [4], in test [5] and in test [6] was “inactive” each time.

With `O=S(=O)(O)CCSSCCS(=O)(=O)O`, in test [1], the activation was -2.01%. Also, the viability in test [2] was 104%. In addition, the Potency result in test [7], in test [4], in test [5] and in test [6] was “inactive” in each case.

`CCN(CC)CCCC(C)Nc1nc(C)cc(Nc2ccc3nc(C)cc(N)c3c2)n1` (centres undefined): the activation in test [1] is 4.87%. The viability in test [2] was 116%. Besides, the Potency in test [7] was 29.5 µM (active). For the same compound, the Potency result in test [4], in test [5] and in test [6] was “inactive” throughout.

Take `CC[C@H](C=C[C@@H](C)[C@H]1CC[C@H]2[C@@H]3CC=C4C[C@@H](O)CC[C@]4(C)[C@@H]3CC[C@]12C)C(C)C`: in test [1], the activation is -9.05%. In test [2], the viability was 107%. The Potency result in test [7], in test [3], in test [4], in test [5] and in test [6] was “inactive” throughout.

Regarding `CCOC(=O)c1c(C)n(C)c2ccc(O)cc12`, the activation in test [1] was 6.69% and -7.58%. Besides, the viability in test [2] was 110%. Besides, the Potency result in test [3], in test [4], in test [5] and in test [6] was “inactive” in each case.

Turning to `CCCCC(=O)O[C@]1(C(=O)CO)[C@@H](C)C[C@H]2[C@@H]3CCC4=CC(=O)C=C[C@]4(C)[C@@]3(F)[C@@H](O)C[C@@]21C`, the activation in test [1] was 8.12%. Also, in test [2], the viability is 109%. In addition, the Potency result in test [4] was “inactive”. Moreover, the Potency in test [5] is 0.0132 µM (active).

For `Nc1nccc(-c2ccc3noc(-c4ccc(Cl)cc4)c3c2)n1`, the Potency was 34.3 µM (active) in test [1] and 20.9 µM (active) in test [4]. For the same compound, the viability in test [2] is 88.8%.

As to `Cc1c(C)c2c(c(C)c1O)CCC(C)(COc1ccc(CC3SC(=O)NC3=O)cc1)O2` (centres undefined), the activation in test [1] is -7.34%. In addition, the Potency result in test [8], in test [7], in test [4] and in test [5] was “inactive” throughout. Moreover, the Potency in test [3] was 18.6 µM (active).

`COc1ccc(COc2cc3oc(=O)c4cc(C(C)O)ccc4c3cc2OC)cc1` (centres undefined): the activation in test [1] is 0.91%. In addition, the viability in test [2] was 86.4%. Moreover, the Potency in test [5] is 20.9 µM (active).

As to `Cc1ccc(NC(=O)c2cccc(N(C)C)c2)cc1NC(=O)c1ccc(O)cc1`, in test [1], the activation was -4.71%. Further, in test [2], the viability is 90.3%. Further, the Potency entry in test [4] and in test [6] was “inactive” in each case.

Consider `O=C1[C@H](Cc2ccc(O)cc2)N2C(=O)CCN(C(=O)NCc3ccccc3)[C@H]2CN1Cc1cccc2ccccc12`, for which the activation in test [1] is 18.1%. The Potency is 9.34 µM (active) in test [8], 9.34 µM (active) in test [7], 5.25 µM (active) in test [3] and 9.34 µM (active) in test [4].

Regarding `COc1ccc(-c2coc3cc(O)cc(O)c3c2=O)cc1`, the activation in test [1] is 22.8%. The viability in test [2] is 45.9%. In addition, in test [6], the Potency result was “inactive”.

Consider `CC(C)=CC[C@@H](O)C1=CC(=O)c2c(O)ccc(O)c2C1=O`, for which the activation in test [1] was 3.62%. Moreover, the Potency in test [8] was 14.8 µM (active); in test [7], 8.33 µM (active); in test [3], 9.34 µM (active); in test [4] it was 10.5 µM (active); in test [5], 10.5 µM (active); in test [6], 10.5 µM (active).

Turning to `CC(C)(C)c1cc(C(C)(C)C)c(NC(=O)c2c[nH]c3ccccc3c2=O)cc1O`, the activation in test [1] is 27.3%. The values for the Potency in test [8] and in test [7] were 20.9 µM (active) and 23.5 µM (active), respectively.

In the case of `N#Cc1ccc(NC(=O)Nc2ccccc2Br)c2n[nH]nc12`, the activation in test [1] was -2.35%. The viability in test [2] was 105%. The Potency result in test [3], in test [4] and in test [6] was “inactive” in each case.

As to `O=C(Nc1nnc(-c2ccco2)o1)c1cc(-c2ccccc2)nc2ccccc12`, the activation in test [1] is -15%. The Potency was 14.8 µM (active) in test [8]; 20.9 µM (active) in test [7]; 10.5 µM (active) in test [3]; 8.33 µM (active) in test [4]; 11.8 µM (active) in test [5]; 13.2 µM (active) in test [6].

The term viability denotes a read-out of living cells in per cent, often relative to untreated cells.
